# Screening results: PubChem BioAssay, National Center for Advancing Translational Sciences (NCATS)
# The list is not random: actives were taken first. Their share in the collection is about 0.77%.
# IL2 activator = qHTS of IL-2 Activators; IL-2 activation reporter assay, cell-based qHTS; stimulated with anti-CD3/CD4/CD28 beads; in transgenic mouse T cells; activation, % (series mostly up to about 46 µM); 0.065% of 360,000 active; AID 652025, 2013; in the data active = activation above about 50%; inconclusive = mostly about 30% to 49%; also: 0% is about no effect
#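 Unstimulated transgenic mouse T cells preincubated 60 min with compound, then stimulated with anti-CD3/anti-CD4-coated beads plus anti-CD28 for 18 h at 37 degrees C. IL-2 response read as EGFP and DsRed fluorescence by plate cytometry.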
# GoLoco inh red = qHTS Assay for Inhibitors of RGS12 GoLoco Motif Activity (Red Fluorophore); 0.44% of 230,000 active; Gai1:RGS12 GoLoco peptide FP, rhodamine, 10 min; Guanine nucleotide-binding protein G(i) subunit alpha-1 (Homo sapiens), P63096; Potency, µM (top dose mostly 61.6 µM), without a hit: at the top dose activity, negative = inhibition, usual class: inhibitors; active = well fitted inhibition curve with a large enough effect, not every such curve was filed as active; inactive = no such curve, though single readings can be large or run the other way; also: potency is read from the fitted curve at half-maximal effect; % is scaled to controls: 0 for no effect and ±100 for the full control effect; nearly all actives have a fitted effect of over 30% in size
# Target sequence (P63096 whole entry, looked up): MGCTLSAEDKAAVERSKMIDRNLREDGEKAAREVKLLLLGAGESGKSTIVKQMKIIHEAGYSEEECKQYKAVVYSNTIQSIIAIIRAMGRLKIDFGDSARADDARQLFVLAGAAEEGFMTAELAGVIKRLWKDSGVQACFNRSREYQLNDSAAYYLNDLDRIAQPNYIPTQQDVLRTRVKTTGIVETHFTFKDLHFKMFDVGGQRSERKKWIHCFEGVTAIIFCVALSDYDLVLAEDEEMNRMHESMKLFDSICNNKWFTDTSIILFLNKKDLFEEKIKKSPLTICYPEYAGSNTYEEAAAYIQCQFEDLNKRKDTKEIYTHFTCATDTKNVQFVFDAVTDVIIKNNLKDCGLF
# GCN5L2 inh = qHTS Assay for Inhibitors of GCN5L2; Histone acetyltransferase KAT2A (Homo sapiens), Q92830; GCN5L2 HAT assay, ThioGlo1 CoA-SH fluorescence; Potency, µM (top dose mostly 58.9 µM), without a hit: at the highest dose activity change, negative = inhibition, usual class: inhibitors; 0.21% of 390,000 active; AID 504327, 2011; also: potency is read from the fitted curve at half-maximal effect; % is scaled to controls: 0 for no effect and ±100 for the full control effect
#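 Enzyme at 20nM final was mixed with library compounds for 15 min at room temperature. Peptide H3(1-25) at 75uM, acetyl-CoA at 70uM and ThioGlo1 at 50uM were then added. Plates were read immediately and after 20 min (Ex340nm/Em540nm).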
# Vif-A3G inh = qHTS for Inhibitors of Vif-A3G Interactions: qHTS; DNA dC->dU-editing enzyme APOBEC-3G (Homo sapiens), Q9HC16; AID 602310, 2012; 0.076% of 410,000 active; Potency, µM (series often up to 46.1 µM), without a hit: top-dose activity, negative = active, most hits filed as inhibitors; HeLa A3G-eYFP + Vif (tagged APOBEC3G with the HIV-1 protein that degrades it), YFP fluorescence, overnight; also: potency is read from the fitted curve at half-maximal effect; % is scaled to controls: 0 for no effect and ±100 for the full control effect; nearly all actives have a fitted effect of over 60% in size
# Target sequence (Q9HC16 whole entry, looked up): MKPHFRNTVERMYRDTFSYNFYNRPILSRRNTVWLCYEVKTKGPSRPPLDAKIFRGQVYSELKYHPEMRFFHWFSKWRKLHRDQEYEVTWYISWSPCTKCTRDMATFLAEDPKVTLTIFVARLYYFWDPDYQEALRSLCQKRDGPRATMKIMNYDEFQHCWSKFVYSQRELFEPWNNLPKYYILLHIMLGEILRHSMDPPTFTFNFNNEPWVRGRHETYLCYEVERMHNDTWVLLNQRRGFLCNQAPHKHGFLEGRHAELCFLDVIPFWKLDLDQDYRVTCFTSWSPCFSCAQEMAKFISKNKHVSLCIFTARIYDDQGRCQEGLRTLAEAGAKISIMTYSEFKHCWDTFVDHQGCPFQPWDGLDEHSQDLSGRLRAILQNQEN
#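 Read-out is eYFP fluorescence (Ex 488/Em 500-530) from Vif-expressing HeLa A3G-eYFP cells; more signal means A3G escaped Vif-mediated degradation. Cells plated overnight, compound pinned in, incubated overnight at 37 deg C.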
# Vif-APOBEC3F blk = qHTS for Inhibitors of Vif-A3F Interactions: qHTS; HeLa A3F-eYFP + Vif (tagged APOBEC3F with the HIV-1 protein that degrades it), YFP fluorescence increase; Potency, µM (series often up to 46.1 µM), for inactives: at the top dose activity, negative = active; 0.2% of 390,000 active; AID 602313, 2012; also: potency is read from the fitted curve at half-maximal effect; % of control where 0% means no effect; nearly all actives have a fitted effect of over 65% in size
#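 Fluorescence increase (Ex 488/Em 500-530) after overnight compound treatment at 37 deg C flags inhibition of Vif-driven A3F-eYFP loss in stable HeLa A3F-eYFP/Vif cells seeded overnight beforehand.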
# PKM2 activator = qHTS Assay for Activators of Human Muscle isoform 2 Pyruvate Kinase; AID 1631, 2009; purified PKM2, Kinase-Glo ATP luminescence, activation; response scale: 0% is enzyme alone, no compound; Pyruvate kinase PKM (Homo sapiens), P14618; 0.34% of 260,000 active; Potency, µM (titrated, usually from 57.5 µM), inactives show top-dose activation, most hits filed as activators; also: potency is read from the fitted curve at half-maximal effect; % is scaled to controls: 0 for no effect and ±100 for the full control effect; nearly all actives have a fitted effect of over 55% in size
#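 Purified hPK-M2 (>95% pure) converted ADP (0.1 mM final) to ATP with 0.5 mM PEP in 50 mM imidazole pH7.2, KCl, MgCl2, Tween 20, BSA; 1 h at room temperature. ATP detected by Kinase-Glo luminescence.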
# * marks the source's active call; other numbers are inactive results; ? = inconclusive; . = not tested or not shown; ! = not confirmed by another sample; [ ] = remark or other dose. Unless noted, calls follow the shape of the dose curve; as a rule, active = well fitted curve in the direction sought with a large enough effect; inconclusive = small, poorly fitted or top-dose-only effect, or another doubt; inactive = no such curve, though single readings can be large; an effect the other way counts as inactive or inconclusive.
SMILES,IL2 activator,GoLoco inh red,GCN5L2 inh,Vif-A3G inh,Vif-APOBEC3F blk,PKM2 activator
COc1cc2c3nnc(-c4ccc(F)cc4)c-3cn(Cc3ccccc3)c2cc1OC,199*,21%,-5%,?,?,7%
O=S(Cc1ccc(Br)cc1)Cc1nnc(SCc2c(Cl)cccc2Cl)n1-c1ccccc1 (centres undefined),0,-14%,-9%,-10%,-5%,-15%
N[C@@H](CCC(=O)N[C@@H](CSN=O)C(=O)NCC(=O)O)C(=O)O,-1,.,-8%,2%,-2%,.
COc1ccc(OC)c(Nc2nc(=O)c3cccnc3s2)c1,0,25µM*,?,-7%,2%,8.9µM*
COc1cc(Cl)c(S(=O)(=O)N2CCCC2)cc1Cl,-3,13%,-1%,2%,-1%,10%
C/C(CC(=O)Nc1ccccn1)=N\NC(=O)c1ccccc1,.,9%,20%,.,.,4%
C#Cc1ccc(CN2CCN(CCc3ccccc3)C(CCO)C2)cc1 (centres undefined),1,.,-5%,1%,1%,1%
COC(=O)c1ccc(C(c2c(N)n(Cc3ccccc3)c(=O)n(C)c2=O)N2CCOCC2)cc1 (centres undefined),0,-5%,18%,-3%,-7%,13µM*
OCc1cn(-c2ccccc2)nc1-c1ccco1,-1,12%,-6%,1%,-2%,-12%
COc1ccc(CC(=O)Nc2ccc(S(=O)(=O)N3CCCC3)cc2)cc1OC,-1,.,1%,4%,10%,.
CC(C)(C)NC(=O)CSc1nccn1Cc1ccccc1,0,5%,3.5µM*,1%,-1%,1%
O=C(Nc1ccccn1)c1ccc(COc2ccccc2Cl)o1,1,8%,-5%,2%,-10%,1%
CN1/C(=C\C=O)C(C)(C)c2ccccc21,-4,118%,-11%,-5%,-5%,3%
CC1(C)CCC(C)(C)c2cc(C(=O)Nc3ccc(C(=O)O)cc3)ccc21,.,-5%,?,.,.,.
OC(COCc1ccccc1)COCc1ccccc1,0,.,.,0%,6%,.
OC[C@@H]1[C@@H](c2ccc(Cl)cc2)C(c2cccc(Cl)c2)=NN1c1ccccc1,-1,1%,28µM*!,?,4%,.
Oc1ccccc1C=NN=Cc1c(O)ccc2ccccc12,52*,.,.,-15%,?,.
O=C1N/C(=C/c2ccc(N3CCOCC3)o2)C(=O)N1c1ccccc1,-1,24%,-5%,?,?,?
CC(=O)N1CCN(S(=O)(=O)c2cccc(C(=O)Nc3ccccc3N3CCOCC3)c2)CC1,-1,2%,-5%,1%,-6%,3%
CCc1noc(C)c1C(=O)NCCN1C(=O)S/C(=C\c2ccccc2F)C1=O,-2,.,.,1%,-2%,.
CCn1cc([N+](=O)[O-])c(C(=O)N2N=C(c3ccc(Cl)c(Cl)c3)CC2c2ccccc2O)n1 (centres undefined),-4,9%,-11%,0%,-5%,22µM*
CN(C)c1ccc(C=NCCC2(c3ccccc3)CCOC(C)(C)C2)cc1 (centres undefined),-1,5%,-9%,-2%,2%,1%
O=C(CSc1nnc(NC(=O)c2c(F)cccc2F)s1)NCc1ccco1,-1,.,-7%,-5%,-4%,.
CCOc1ccc(N2C(=O)CC(Sc3n[nH]c(-c4ccccc4)n3)C2=O)cc1 (centres undefined),-1,-21%,-12%,-2%,0%,-2%
Cc1ccc(CN(CC2CCCO2)C(=O)CN2C(=O)C(C(C)C)Oc3ccccc32)o1 (centres undefined),-3,-14%,-6%,6%,-5%,32µM*
SMILES,IL2 activator,GoLoco inh red,GCN5L2 inh,Vif-A3G inh,Vif-APOBEC3F blk,PKM2 activator
O=S(=O)(Nc1nc2ccccc2nc1N1CCN(c2ccccc2)CC1)c1ccc(F)cc1,0,27%,-11%,?,22µM*,-2%
Cc1ccc(S(=O)(=O)N2CCCc3ccccc32)cc1C,-1,.,-2%,0%,0%,0%
O=C(c1ccco1)N1CCN(C(=O)c2cc(Cl)nc3ccccc23)CC1,-3,.,-9%,-1%,5%,.
COc1cc(N2C(=O)C=CC2=O)c(OC)cc1Cl,-4,-33%,?,?,12%,8.9µM*
CN1/C(=C/c2cccc[n+]2CCO)Sc2ccccc21,2,.,-22%,-8%,8%,-6%
CCCCNC(=O)CC(=O)Nc1ccccc1C(=O)O,-1,2%,2%,-6%,-10%,-2%
CCN(CC)C1=CC(=O)OC12CCCCC2,0,-70%,20µM*,2%,3%,-16%
C[N+]1(CC(O)COCC2COc3ccccc3O2)CCOCC1 (centres undefined),1,2µM*,-20%,2%,7%,0%
CCc1nc2oc3cc(OC)ccc3c(=O)c2c(=O)n1Cc1ccco1,1,35%,-6%,1%,.,25µM*
Cc1ccc(S(=O)(=O)/C=C/C#N)cc1,.,-19%,22µM*!,.,.,.
Cn1c(=O)n(C)c2cc(S(=O)(=O)NCc3ccccc3)ccc21,1,4%,3%,-4%,-14%,18µM*
CC(COc1ccc(/C=C/c2ccccc2)cc1)[N+](C)(C)C (centres undefined),2,10µM*,?,3%,1%,.
CCOc1ccc2nc(N3C(=O)/C(=C/c4ccc(Cl)cc4)NC3=S)sc2c1,0,18%,2%,-3%,5µM*,3%
CC(=O)[C@]1(O)Cc2c(O)c3c(c(O)c2[C@@H](O[C@H]2C[C@H](N)[C@H](O)[C@H](C)O2)C1)C(=O)c1ccccc1C3=O,0,1.6µM*,?,?,14%,.
COc1ccc(C(=O)c2sc3nc(C)cc(-c4cccs4)c3c2N)cc1,0,22%,-14%,13µM*,22µM*,-18%
O=C(Nc1cc(NC(=O)c2ccccc2Cl)ccc1Cl)c1ccccc1,.,.,-8%,-6%,3%,.
CCN(CC)C(=O)Cn1c(=O)c2ccccc2n2c(=S)sc(-c3cccc(C)c3)c12,94*,.,-8%,-3%,-29%,-1%
Cc1cc(C)c(S(=O)(=O)/N=C2/C=C(Sc3ncn[nH]3)C(=O)c3ccccc32)cc1C,-1,-49%,11µM*,?,7.1µM*,-18%
CCNc1ncc2nc(-c3cccc(C#N)c3)c(=O)n(C)c2n1,.,1%,35µM*,.,.,.
CC(C)(Sc1ccc(CCN(CCCCC2CCCCC2)C(=O)NC2CCCCC2)cc1)C(=O)O,0,10%,13µM*,-2%,-1%,.
CC(=O)c1ccc(S(=O)(=O)Nc2cccc(-c3ccc(N4CCOCC4)nn3)c2)cc1,0,.,-17%,-14%,9%,.
